According to the supplement of paper PMC8728848:
The entries come from a sample that favours the strongest signals as a whole.

Tests used:
Test in all cases: glycan array binding signal (z-score within array); higher = stronger binding
Details in all cases: glycan notation: IUPAC condensed, linker removed
[1] = target: Fuc(a1-2)Gal(b1-3)GalNAc(b1-3)Gal(a1-4)Gal(b1-4)Glc
In short: (§1)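 From the Consortium for Functional Glycomics database, 3228 arrays were curated, keeping only those whose protein sequence was available. Binding is given as a within-array Z-score averaged across arrays sharing a protein sequence and across linkers. Negative Z-scores can be read as non-binding.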

[2] = target: Fuc(a1-2)[Gal(a1-3)]Gal(b1-4)GlcNAc(b1-2)Man(a1-3)[Fuc(a1-2)[Gal(a1-3)]Gal(b1-4)GlcNAc(b1-2)Man(a1-6)]Man(b1-4)GlcNAc(b1-4)GlcNAc
In short: as §1

[3] = target: Fuc(a1-2)[Gal(a1-3)]Gal(b1-4)GlcNAc(b1-3)[Fuc(a1-2)[Gal(a1-3)]Gal(b1-4)GlcNAc(b1-6)]GalNAc
In short: as §1

[4] = target: Fuc(a1-2)[Gal(a1-3)]Gal(b1-4)GlcNAc(b1-6)GalNAc
In short: as §1

[5] = target: Fuc(a1-2)[GalNAc(a1-3)]Gal(b1-4)[Fuc(a1-3)]GlcNAc
In short: as §1

[6] = target: Fuc(a1-3)[Gal(b1-4)]GlcNAc(b1-6)GalNAc
In short: as §1

[7] = target: Fuc(a1-3)[Gal3S(b1-4)]Glc
In short: as §1

[8] = target: Gal(a1-3)Gal(b1-4)[Fuc(a1-3)]GlcNAc(b1-2)Man(a1-3)[Gal(a1-3)Gal(b1-4)[Fuc(a1-3)]GlcNAc(b1-2)Man(a1-6)]Man(b1-4)GlcNAc(b1-4)GlcNAc
In short: as §1

[9] = target: Gal(a1-4)GlcNAc
In short: as §1

[10] = target: Gal(b1-3)Gal
In short: as §1

[11] = target: Gal(b1-3)GlcNAc(a1-3)Gal(b1-4)GlcNAc
In short: as §1

[12] = target: Gal(b1-3)GlcNAc(b1-2)Man
In short: as §1

[13] = target: Gal(b1-3)GlcNAc(b1-3)Gal(b1-3)GlcNAc
In short: as §1

[14] = target: Gal(b1-3)[Neu5Ac(a2-6)]GalNAc
In short: as §1

[15] = target: Gal(b1-3)[Neu5Ac(a2-6)]GlcNAc(b1-4)Gal(b1-4)Glc
In short: as §1

[16] = target: Gal(b1-4)Gal
In short: as §1

[17] = target: Gal(b1-4)GlcNAc
In short: as §1

[18] = target: Gal(b1-4)GlcNAc(b1-3)Gal(b1-4)GlcNAc(b1-2)Man(a1-3)[Gal(b1-4)GlcNAc(b1-3)Gal(b1-4)GlcNAc(b1-2)Man(a1-6)]Man(b1-4)GlcNAc(b1-4)GlcNAc
In short: as §1

[19] = target: Gal(b1-4)GlcNAc(b1-3)Gal(b1-4)GlcNAc(b1-2)[Gal(b1-4)GlcNAc(b1-3)Gal(b1-4)GlcNAc(b1-6)]Man(a1-6)[Gal(b1-4)GlcNAc(b1-3)Gal(b1-4)GlcNAc(b1-2)Man(a1-3)]Man(b1-4)GlcNAc(b1-4)GlcNAc
In short: as §1

[20] = target: Gal(b1-4)GlcNAc(b1-3)Gal(b1-4)GlcNAc(b1-3)GalNAc
In short: as §1

[21] = target: Gal(b1-4)GlcNAc(b1-3)[GlcNAc(b1-6)]Gal(b1-4)GlcNAc
In short: as §1

[22] = target: Gal3S(b1-4)Glc6S
In short: as §1

[23] = target: Gal3S(b1-4)[Fuc(a1-3)]GlcNAc6S
In short: as §1

[24] = target: Gal6P(b1-4)GlcNAc
In short: as §1

[25] = target: GalNAc(b1-4)GlcNAc
In short: as §1

[26] = target: GalNAc4S6S(b1-4)GlcNAc
In short: as §1

[27] = target: Glc(a1-6)Glc(a1-6)Glc
In short: as §1

[28] = target: GlcNAc(b1-2)[GlcNAc(b1-4)]Man(a1-3)[GlcNAc(b1-4)][GlcNAc(b1-2)Man(a1-6)]Man(b1-4)GlcNAc(b1-4)GlcNAc
In short: as §1

[29] = target: GlcNAc(b1-3)Gal(b1-4)GlcNAc(b1-3)Gal(b1-4)GlcNAc(b1-2)Man(a1-3)[GlcNAc(b1-3)Gal(b1-4)GlcNAc(b1-3)Gal(b1-4)GlcNAc(b1-2)Man(a1-6)]Man(b1-4)GlcNAc(b1-4)GlcNAc
In short: as §1

[30] = target: GlcNAc(b1-3)Gal(b1-4)GlcNAc(b1-3)Gal(b1-4)GlcNAc(b1-3)Gal(b1-4)GlcNAc(b1-3)Gal(b1-4)GlcNAc(b1-2)Man(a1-3)[GlcNAc(b1-3)Gal(b1-4)GlcNAc(b1-3)Gal(b1-4)GlcNAc(b1-3)Gal(b1-4)GlcNAc(b1-3)Gal(b1-4)GlcNAc(b1-2)Man(a1-6)]Man(b1-4)GlcNAc(b1-4)GlcNAc
In short: as §1

[31] = target: GlcNAc(b1-3)Gal(b1-4)GlcNAc(b1-6)[Gal(b1-3)]GalNAc
In short: as §1

[32] = target: GlcNAc(b1-4)GlcNAc
In short: as §1

[33] = target: Kdn(a2-3)Gal(b1-3)GlcNAc
In short: as §1

[34] = target: Kdn(a2-3)Gal(b1-4)Glc
In short: as §1

[35] = target: Man(a1-2)Man(a1-2)Man(a1-3)Man
In short: as §1

[36] = target: Neu5Ac(a2-3)Gal(b1-3)GlcNAc(b1-2)[Neu5Ac(a2-3)Gal(b1-3)GlcNAc(b1-4)]Man(a1-6)[Neu5Ac(a2-3)Gal(b1-3)GlcNAc(b1-2)Man(a1-3)]Man(b1-4)GlcNAc(b1-4)GlcNAc
In short: as §1

[37] = target: Neu5Ac(a2-3)Gal(b1-3)GlcNAc6S
In short: as §1

[38] = target: Neu5Ac(a2-3)Gal(b1-4)GlcNAc(b1-2)Man
In short: as §1

[39] = target: Neu5Ac(a2-3)Gal(b1-4)[Fuc(a1-3)]GlcNAc(b1-6)[Neu5Ac(a2-3)Gal(b1-3)]GalNAc
In short: as §1

[40] = target: Neu5Ac(a2-6)Gal(b1-4)GlcNAc(b1-2)Man(a1-3)[GlcNAc(b1-4)][Neu5Ac(a2-6)Gal(b1-4)GlcNAc(b1-2)Man(a1-6)]Man(b1-4)GlcNAc(b1-4)GlcNAc
In short: as §1

[41] = target: Neu5Ac(a2-6)Gal(b1-4)GlcNAc(b1-2)Man(a1-3)[Neu5Ac(a2-3)Gal(b1-4)GlcNAc(b1-2)Man(a1-6)]Man(b1-4)GlcNAc(b1-4)GlcNAc
In short: as §1

[42] = target: Neu5Ac(a2-6)Gal(b1-4)GlcNAc(b1-2)Man(a1-3)[Neu5Ac(a2-6)Gal(b1-4)GlcNAc(b1-2)Man(a1-6)]Man(b1-4)GlcNAc(b1-4)[Fuc(a1-6)]GlcNAc
In short: as §1

[43] = target: Neu5Ac(a2-6)Gal(b1-4)GlcNAc(b1-2)Man(a1-6)Man(b1-4)GlcNAc(b1-4)GlcNAc
In short: as §1

[44] = target: Neu5Ac(a2-6)Gal(b1-4)GlcNAc(b1-3)Gal(b1-3)GlcNAc
In short: as §1

[45] = target: Neu5Ac(a2-8)Neu5Ac(a2-8)Neu5Ac
In short: as §1

B1: Gal-9-hFc (Mus musculus), O08573-2 (protein)
chain: MALFSAQSPYINPIIPFTGPIQGGLQEGLQVTLQGTTKSFAQRFVVNFQNSFNGNDIAFHFNPRFEEGGYVVCNTKQNGQWGPEERKMQMPFQKGMPFELCFLVQRSEFKVMVNKKFFVQYQHRVPYHLVDTIAVSGCLKLSFITFQTQNFRPAHQAPMAQTTIHMVHSTPGQMFSTPGIPPVVYPTPAYTIPFYTPIPNGLYPSKSIMISGNVLPDATRFHINLRCGGDIAFHLNPRFNENAVVRNTQINNSWGQEERSLLGRMPFSRGQSFSVWIICEGHCFKVAVNGQHMCEYYHRLKNLQDINTLEVAGDIQLTHVQT
In the case of B1, the “glycan array binding signal (z-score)” value [1] is reported as -0.29, the “glycan array binding signal (z-score)” value [2] is reported as 1.3 and the “glycan array binding signal (z-score)” value [3] is reported as 4.4. For the same binder, the “glycan array binding signal (z-score)” value [4] was 0.473, the “glycan array binding signal (z-score)” value [5] was -0.286 and the “glycan array binding signal (z-score)” value [6] was 0.042. The “glycan array binding signal (z-score)” value [7] was -0.196, the “glycan array binding signal (z-score)” value [8] was -0.043 and the “glycan array binding signal (z-score)” value [9] was -0.452. The “glycan array binding signal (z-score)” value [10] was 0.036, the “glycan array binding signal (z-score)” value [11] was -0.259 and the “glycan array binding signal (z-score)” value [12] was -0.243. For the same binder, the “glycan array binding signal (z-score)” value [13] was 0.085, the “glycan array binding signal (z-score)” value [14] was 0.317 and the “glycan array binding signal (z-score)” value [15] was -0.501. The “glycan array binding signal (z-score)” value [16] was 0.307, the “glycan array binding signal (z-score)” value [17] was -0.167 and the “glycan array binding signal (z-score)” value [18] was 1.94. The “glycan array binding signal (z-score)” value [19] was 3.74, the “glycan array binding signal (z-score)” value [20] was 0.354 and the “glycan array binding signal (z-score)” value [21] was 2.07. The “glycan array binding signal (z-score)” value [22] was 4.35, the “glycan array binding signal (z-score)” value [23] was 3.57 and the “glycan array binding signal (z-score)” value [24] was -0.364. The “glycan array binding signal (z-score)” value [25] was -0.176, the “glycan array binding signal (z-score)” value [26] was -0.079 and the “glycan array binding signal (z-score)” value [27] was 0.138. The “glycan array binding signal (z-score)” value [28] was 2.04, the “glycan array binding signal (z-score)” value [29] was 0.436 and the “glycan array binding signal (z-score)” value [30] was -0.207. For the same binder, the “glycan array binding signal (z-score)” value [31] was -0.325, the “glycan array binding signal (z-score)” value [32] was 4.66 and the “glycan array binding signal (z-score)” value [33] was -0.153. The “glycan array binding signal (z-score)” value [34] was 2.38, the “glycan array binding signal (z-score)” value [35] was -0.431 and the “glycan array binding signal (z-score)” value [36] was -0.482. The “glycan array binding signal (z-score)” value [37] was -0.023, the “glycan array binding signal (z-score)” value [38] was 3.47 and the “glycan array binding signal (z-score)” value [39] was 0.233. The “glycan array binding signal (z-score)” value [40] was -0.272, the “glycan array binding signal (z-score)” value [41] was -0.448 and the “glycan array binding signal (z-score)” value [42] was -0.496. For the same binder, the “glycan array binding signal (z-score)” value [43] was -0.192, the “glycan array binding signal (z-score)” value [44] was -0.307 and the “glycan array binding signal (z-score)” value [45] was 2.03.
